The results in this text go back to ChEMBL document CHEMBL2218924, “A broad activity screen in support of a chemogenomic map for kinase signalling research and drug discovery” (Biochem J, 2013).

Test [1] concerns the target T1, Testis-specific serine/threonine-protein kinase 2 (Homo sapiens) (UniProt Q96PF2).
T1 sequence (whole entry): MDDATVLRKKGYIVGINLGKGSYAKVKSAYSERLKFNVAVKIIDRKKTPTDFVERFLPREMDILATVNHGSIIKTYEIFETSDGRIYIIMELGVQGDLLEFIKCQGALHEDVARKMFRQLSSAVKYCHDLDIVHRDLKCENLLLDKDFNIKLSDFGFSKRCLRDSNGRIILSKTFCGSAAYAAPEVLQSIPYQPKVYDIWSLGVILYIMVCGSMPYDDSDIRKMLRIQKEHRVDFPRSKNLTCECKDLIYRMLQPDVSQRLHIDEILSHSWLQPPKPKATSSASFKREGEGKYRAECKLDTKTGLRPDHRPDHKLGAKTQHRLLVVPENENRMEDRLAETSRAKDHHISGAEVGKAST
To be noted: at 10 µM.

Test [2] has as its target T2, Tyrosine-protein kinase Tec (Homo sapiens) (UniProt P42680).
T2 sequence (whole entry): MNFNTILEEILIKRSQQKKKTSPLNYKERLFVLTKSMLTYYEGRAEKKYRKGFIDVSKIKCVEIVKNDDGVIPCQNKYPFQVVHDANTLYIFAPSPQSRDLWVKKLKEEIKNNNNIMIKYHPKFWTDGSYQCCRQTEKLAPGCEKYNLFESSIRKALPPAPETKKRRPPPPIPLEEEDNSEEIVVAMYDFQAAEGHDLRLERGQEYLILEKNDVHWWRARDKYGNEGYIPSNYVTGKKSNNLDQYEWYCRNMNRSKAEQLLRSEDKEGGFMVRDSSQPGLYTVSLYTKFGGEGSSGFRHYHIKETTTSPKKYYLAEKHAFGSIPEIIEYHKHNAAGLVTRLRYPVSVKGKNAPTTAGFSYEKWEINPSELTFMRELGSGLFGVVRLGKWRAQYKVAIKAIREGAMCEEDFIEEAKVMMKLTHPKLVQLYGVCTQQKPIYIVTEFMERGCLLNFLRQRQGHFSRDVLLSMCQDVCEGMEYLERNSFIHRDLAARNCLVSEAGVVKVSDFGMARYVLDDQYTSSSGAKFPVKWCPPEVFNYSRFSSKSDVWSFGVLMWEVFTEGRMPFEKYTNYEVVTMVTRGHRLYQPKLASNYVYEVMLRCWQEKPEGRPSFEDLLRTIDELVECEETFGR
The settings on record: at 1 µM.

The target of test [3] is T2, Tyrosine-protein kinase Tec (Homo sapiens). To be noted: at 10 µM.
The target in test [4] is High affinity nerve growth factor receptor (Homo sapiens) (UniProt P04629). To be noted: at 1 µM.
Test [5] has the same target. To be noted: at 10 µM.
For test [6], the target named is BDNF/NT-3 growth factors receptor (Homo sapiens) (UniProt Q16620). To be noted: at 1 µM.
Chain of BDNF/NT-3 growth factors receptor (Homo sapiens) (Q16620 32-822 limits assumed): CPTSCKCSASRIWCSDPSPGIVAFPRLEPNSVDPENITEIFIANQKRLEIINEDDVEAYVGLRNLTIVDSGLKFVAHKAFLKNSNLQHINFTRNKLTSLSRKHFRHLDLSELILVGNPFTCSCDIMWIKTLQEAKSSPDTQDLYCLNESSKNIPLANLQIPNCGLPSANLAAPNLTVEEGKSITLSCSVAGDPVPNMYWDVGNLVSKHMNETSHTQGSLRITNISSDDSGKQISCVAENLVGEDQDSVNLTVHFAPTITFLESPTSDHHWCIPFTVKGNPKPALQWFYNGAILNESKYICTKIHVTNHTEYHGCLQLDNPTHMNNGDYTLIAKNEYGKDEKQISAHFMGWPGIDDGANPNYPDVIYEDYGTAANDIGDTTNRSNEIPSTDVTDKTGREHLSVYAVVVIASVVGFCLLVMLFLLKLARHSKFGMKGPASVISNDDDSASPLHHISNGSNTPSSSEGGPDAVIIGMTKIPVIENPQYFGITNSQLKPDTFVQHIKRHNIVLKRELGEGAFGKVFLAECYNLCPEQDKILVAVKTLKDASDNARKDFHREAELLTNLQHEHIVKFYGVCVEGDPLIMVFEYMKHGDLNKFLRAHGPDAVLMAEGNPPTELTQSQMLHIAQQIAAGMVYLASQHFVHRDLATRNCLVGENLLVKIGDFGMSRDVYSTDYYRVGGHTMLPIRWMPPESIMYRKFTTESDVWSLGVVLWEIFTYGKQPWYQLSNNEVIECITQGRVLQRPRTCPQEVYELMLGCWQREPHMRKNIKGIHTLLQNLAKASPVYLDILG
The target is the same in test [7]. The settings on record: at 10 µM.
Test [8] addresses Serine/threonine-protein kinase WNK2 (Homo sapiens) (UniProt Q9Y3S1). To be noted: at 1 µM.
In test [9] the target is T3, Testis-specific serine/threonine-protein kinase 1 (Homo sapiens) (UniProt Q9BXA7).
T3 sequence (whole entry): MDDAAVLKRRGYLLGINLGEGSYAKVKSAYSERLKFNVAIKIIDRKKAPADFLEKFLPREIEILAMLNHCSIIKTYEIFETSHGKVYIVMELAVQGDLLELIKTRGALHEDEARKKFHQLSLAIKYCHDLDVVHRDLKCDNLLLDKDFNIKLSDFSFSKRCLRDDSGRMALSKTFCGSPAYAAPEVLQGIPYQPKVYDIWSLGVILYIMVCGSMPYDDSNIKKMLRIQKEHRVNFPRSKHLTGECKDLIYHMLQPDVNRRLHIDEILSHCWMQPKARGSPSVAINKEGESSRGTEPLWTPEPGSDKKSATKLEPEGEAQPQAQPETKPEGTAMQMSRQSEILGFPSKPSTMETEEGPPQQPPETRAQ
To be noted: at 1 µM.

Test [10] deals with Angiopoietin-1 receptor (Homo sapiens) (UniProt Q02763). To be noted: at 10 µM.
Chain of Angiopoietin-1 receptor (Homo sapiens) (Q02763 whole entry): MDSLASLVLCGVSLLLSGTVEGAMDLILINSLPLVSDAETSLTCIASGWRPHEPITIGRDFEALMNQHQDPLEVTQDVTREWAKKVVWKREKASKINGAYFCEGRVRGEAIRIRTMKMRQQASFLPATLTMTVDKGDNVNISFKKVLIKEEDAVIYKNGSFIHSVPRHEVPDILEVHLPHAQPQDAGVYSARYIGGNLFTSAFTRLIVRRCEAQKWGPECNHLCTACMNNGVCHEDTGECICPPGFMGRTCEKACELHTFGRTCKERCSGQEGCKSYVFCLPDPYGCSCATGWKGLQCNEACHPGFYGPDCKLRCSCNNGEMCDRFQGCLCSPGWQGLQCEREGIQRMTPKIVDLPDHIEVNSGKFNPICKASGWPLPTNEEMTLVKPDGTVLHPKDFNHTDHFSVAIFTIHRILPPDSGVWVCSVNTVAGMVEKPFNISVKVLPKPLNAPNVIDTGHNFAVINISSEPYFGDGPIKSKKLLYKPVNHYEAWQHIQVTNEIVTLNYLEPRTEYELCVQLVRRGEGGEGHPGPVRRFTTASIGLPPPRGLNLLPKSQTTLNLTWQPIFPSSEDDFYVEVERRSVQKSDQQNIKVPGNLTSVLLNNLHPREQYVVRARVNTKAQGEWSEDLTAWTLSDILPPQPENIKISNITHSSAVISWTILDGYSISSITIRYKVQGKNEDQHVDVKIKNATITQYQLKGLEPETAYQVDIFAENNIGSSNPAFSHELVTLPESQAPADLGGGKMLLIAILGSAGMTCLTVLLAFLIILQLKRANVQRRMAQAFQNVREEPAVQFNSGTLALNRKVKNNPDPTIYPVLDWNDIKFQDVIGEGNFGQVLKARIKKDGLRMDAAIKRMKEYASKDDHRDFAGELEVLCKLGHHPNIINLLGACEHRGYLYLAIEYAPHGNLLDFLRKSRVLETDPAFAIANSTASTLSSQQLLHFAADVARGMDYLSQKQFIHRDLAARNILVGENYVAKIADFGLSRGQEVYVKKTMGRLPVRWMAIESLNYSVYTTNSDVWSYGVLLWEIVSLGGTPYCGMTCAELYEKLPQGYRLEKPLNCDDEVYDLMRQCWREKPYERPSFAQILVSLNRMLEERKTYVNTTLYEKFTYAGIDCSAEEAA
Test [11] concerns the target T4, Tyrosine-protein kinase TXK (Homo sapiens) (UniProt P42681).
T4 sequence (whole entry): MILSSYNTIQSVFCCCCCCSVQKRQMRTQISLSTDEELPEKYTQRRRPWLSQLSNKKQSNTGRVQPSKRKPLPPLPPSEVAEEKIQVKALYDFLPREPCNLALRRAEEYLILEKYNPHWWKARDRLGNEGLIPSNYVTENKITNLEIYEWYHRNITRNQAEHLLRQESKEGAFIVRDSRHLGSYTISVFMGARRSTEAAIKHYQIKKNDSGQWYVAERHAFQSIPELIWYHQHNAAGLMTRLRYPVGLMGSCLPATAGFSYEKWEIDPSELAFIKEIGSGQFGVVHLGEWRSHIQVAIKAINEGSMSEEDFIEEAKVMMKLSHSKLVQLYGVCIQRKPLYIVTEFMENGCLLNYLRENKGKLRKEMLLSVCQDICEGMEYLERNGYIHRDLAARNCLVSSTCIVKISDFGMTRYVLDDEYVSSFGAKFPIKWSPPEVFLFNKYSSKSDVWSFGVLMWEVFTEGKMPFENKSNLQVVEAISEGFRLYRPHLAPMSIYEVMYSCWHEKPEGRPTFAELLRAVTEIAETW
The settings on record: at 1 µM.

The target in test [12] is T4, Tyrosine-protein kinase TXK (Homo sapiens). To be noted: at 10 µM.
In test [13] the target is Serine/threonine-protein kinase VRK2 (Homo sapiens) (UniProt Q86Y07). The settings on record: at 1 µM.
Chain of Serine/threonine-protein kinase VRK2 (Homo sapiens) (Q86Y07 whole entry): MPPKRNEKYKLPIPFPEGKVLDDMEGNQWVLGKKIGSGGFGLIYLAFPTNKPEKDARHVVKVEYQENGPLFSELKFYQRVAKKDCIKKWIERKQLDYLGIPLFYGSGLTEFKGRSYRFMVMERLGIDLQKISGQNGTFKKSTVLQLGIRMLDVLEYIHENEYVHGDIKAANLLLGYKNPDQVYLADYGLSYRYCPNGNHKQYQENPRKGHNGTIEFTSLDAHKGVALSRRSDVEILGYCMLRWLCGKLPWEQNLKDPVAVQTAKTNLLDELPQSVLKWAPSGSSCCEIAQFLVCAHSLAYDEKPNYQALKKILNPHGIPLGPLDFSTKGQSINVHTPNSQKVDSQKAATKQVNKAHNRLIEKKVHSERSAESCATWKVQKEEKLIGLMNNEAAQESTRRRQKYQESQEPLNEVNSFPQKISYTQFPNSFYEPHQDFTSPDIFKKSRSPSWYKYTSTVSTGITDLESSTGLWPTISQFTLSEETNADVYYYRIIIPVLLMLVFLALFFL
Test [14] shares this target. The settings on record: at 10 µM.
The target of test [15] is Angiopoietin-1 receptor (Homo sapiens) (UniProt Q02763). To be noted: at 1 µM.
The target of test [16] is T5, Serine/threonine-protein kinase ULK3 (Homo sapiens) (UniProt Q6PHR2).
T5 sequence (whole entry): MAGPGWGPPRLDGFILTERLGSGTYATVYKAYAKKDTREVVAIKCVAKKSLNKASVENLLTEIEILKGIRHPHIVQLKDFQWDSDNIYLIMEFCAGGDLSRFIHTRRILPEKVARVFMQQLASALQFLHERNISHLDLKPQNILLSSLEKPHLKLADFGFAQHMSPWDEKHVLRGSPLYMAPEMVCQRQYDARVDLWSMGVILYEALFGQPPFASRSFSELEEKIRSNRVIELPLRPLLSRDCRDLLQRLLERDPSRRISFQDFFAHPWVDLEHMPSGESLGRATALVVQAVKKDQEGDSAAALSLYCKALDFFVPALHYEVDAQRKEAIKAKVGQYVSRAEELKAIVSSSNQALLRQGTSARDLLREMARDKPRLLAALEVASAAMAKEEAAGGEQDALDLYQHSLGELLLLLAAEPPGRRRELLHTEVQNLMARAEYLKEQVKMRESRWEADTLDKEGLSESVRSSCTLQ
The settings on record: at 1 µM.

Test [17] has as its target T5, Serine/threonine-protein kinase ULK3 (Homo sapiens). The settings on record: at 10 µM.
In test [18] the target is T6, Serine/threonine-protein kinase ULK2 (Homo sapiens) (UniProt Q8IYT8).
T6 sequence (whole entry): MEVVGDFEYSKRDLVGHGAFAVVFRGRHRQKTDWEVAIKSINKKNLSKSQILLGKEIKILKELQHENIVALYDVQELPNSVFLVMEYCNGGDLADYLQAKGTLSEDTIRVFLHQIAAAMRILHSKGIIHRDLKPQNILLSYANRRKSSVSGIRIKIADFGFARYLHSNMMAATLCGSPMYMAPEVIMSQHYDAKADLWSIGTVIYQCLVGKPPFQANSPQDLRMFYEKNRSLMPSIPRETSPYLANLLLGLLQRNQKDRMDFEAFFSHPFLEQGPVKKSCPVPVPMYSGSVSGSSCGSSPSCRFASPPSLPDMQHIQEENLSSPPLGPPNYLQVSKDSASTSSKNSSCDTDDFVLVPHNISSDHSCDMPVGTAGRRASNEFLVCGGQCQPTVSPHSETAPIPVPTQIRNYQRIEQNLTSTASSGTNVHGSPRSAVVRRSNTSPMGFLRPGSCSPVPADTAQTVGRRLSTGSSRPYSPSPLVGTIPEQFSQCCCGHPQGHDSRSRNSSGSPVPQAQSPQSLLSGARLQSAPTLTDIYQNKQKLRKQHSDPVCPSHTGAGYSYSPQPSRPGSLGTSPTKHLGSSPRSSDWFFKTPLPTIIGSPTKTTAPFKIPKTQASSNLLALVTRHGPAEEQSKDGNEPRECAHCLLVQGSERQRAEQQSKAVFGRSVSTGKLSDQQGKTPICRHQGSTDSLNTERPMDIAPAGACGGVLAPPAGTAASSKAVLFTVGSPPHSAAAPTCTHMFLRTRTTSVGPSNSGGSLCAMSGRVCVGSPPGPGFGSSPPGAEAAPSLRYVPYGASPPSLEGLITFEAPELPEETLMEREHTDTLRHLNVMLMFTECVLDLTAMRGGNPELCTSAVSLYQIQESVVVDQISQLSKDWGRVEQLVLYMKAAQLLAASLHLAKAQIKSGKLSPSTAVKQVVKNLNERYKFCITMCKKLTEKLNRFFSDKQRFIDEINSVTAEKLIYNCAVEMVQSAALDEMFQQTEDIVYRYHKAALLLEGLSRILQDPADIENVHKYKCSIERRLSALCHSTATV
To be noted: at 1 µM.

In test [19] the target is T6, Serine/threonine-protein kinase ULK2 (Homo sapiens). To be noted: at 10 µM.

Chain of Serine/threonine-protein kinase WNK2 (Homo sapiens) (Q9Y3S1 whole entry): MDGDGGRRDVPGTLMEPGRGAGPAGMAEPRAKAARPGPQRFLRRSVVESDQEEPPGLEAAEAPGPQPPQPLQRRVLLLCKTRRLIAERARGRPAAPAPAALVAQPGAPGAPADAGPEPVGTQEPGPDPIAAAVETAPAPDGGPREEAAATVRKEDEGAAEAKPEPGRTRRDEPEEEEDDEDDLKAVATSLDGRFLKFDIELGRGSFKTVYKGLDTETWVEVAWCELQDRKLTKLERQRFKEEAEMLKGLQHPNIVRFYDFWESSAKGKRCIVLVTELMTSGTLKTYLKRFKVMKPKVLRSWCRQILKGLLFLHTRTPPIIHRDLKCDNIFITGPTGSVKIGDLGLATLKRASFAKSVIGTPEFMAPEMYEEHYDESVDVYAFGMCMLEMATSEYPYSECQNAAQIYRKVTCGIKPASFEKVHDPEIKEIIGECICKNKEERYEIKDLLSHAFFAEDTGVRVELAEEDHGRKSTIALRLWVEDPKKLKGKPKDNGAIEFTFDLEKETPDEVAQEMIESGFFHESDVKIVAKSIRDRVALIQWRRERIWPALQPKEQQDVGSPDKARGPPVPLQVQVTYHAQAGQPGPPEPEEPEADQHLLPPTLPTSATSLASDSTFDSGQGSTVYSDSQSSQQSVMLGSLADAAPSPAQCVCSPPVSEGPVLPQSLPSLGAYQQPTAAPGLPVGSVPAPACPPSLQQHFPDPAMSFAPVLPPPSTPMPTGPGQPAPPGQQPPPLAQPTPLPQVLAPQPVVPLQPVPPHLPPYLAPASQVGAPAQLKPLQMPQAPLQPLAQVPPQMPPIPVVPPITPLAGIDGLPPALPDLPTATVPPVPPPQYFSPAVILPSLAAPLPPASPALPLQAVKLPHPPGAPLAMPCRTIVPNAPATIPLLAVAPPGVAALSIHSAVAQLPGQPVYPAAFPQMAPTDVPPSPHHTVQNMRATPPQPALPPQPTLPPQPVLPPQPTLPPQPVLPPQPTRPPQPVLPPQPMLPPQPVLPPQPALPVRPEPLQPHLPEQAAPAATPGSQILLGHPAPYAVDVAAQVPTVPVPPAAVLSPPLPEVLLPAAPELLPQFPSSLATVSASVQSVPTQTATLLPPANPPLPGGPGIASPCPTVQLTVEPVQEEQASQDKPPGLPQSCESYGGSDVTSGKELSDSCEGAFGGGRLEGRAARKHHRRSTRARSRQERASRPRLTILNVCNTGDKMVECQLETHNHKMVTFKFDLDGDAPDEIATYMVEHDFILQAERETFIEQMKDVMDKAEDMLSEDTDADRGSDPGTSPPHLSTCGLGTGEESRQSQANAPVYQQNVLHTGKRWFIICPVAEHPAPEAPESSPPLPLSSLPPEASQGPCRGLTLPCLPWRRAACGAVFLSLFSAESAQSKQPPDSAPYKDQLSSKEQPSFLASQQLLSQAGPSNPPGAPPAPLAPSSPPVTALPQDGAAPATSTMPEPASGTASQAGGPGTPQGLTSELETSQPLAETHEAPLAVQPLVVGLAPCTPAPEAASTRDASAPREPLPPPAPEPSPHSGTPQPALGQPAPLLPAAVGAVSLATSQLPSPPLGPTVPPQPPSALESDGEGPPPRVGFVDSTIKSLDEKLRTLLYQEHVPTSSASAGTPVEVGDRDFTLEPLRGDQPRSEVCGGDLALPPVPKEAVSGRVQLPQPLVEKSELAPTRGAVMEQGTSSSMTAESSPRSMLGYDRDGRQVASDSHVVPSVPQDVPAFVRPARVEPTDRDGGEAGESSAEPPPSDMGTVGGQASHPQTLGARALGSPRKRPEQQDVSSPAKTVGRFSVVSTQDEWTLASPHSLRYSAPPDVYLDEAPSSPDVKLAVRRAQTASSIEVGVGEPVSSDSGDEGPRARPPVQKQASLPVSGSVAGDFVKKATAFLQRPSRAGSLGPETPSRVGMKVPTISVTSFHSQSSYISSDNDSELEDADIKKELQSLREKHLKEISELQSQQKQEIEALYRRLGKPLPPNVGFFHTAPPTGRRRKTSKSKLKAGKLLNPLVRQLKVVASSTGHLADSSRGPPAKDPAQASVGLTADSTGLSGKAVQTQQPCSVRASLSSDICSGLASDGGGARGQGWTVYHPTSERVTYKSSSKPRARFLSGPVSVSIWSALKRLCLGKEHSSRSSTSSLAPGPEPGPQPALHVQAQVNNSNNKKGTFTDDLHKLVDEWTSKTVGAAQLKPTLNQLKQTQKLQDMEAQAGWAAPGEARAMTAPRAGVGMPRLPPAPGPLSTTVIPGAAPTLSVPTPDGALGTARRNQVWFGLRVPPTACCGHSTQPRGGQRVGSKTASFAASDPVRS

Take `N#C/C(=C1/Nc2ccccc2S1)c1ccnc(NCCc2cccnc2)n1`: the residual activity (commonly the signal under treatment as a percentage of the control signal) was 68% in test [1]; 79% in test [2]; 17% in test [3]; 56% in test [4]; 11% in test [5]; 76% in test [6]. Also, the results for the residual activity in test [7] and in [8] were 44% and 63% (inactive), respectively.

`O=C1Nc2ccccc2/C1=C\c1c(Cl)[nH]c2ccccc12`: the residual activity is 81% in [9]; 78% in test [1]; 47% in [10]; 85% in test [4]; 34% in test [5]; 87% in [6]. For the same compound, the residual activity in test [7] was 57%; in test [11], 83%; in test [12] it was 74%; in [13], 76% (inactive); in test [14], 28%.

For `O=C(Nc1nc2ccccc2n1CCN1CCOCC1)c1cccc([N+](=O)[O-])c1`, the residual activity in [1] came out at 87%; in [15], 80%; in test [10], 40%; in test [4] it was 20%; in test [5], 29%; in test [6], 46%. In addition, the residual activity stood at 15% in test [7]; 104% in test [11]; 77% in test [12]; 103% in [16]; 83% in [17].

As for `COc1cc2nccc(Oc3ccc(NC(=O)Nc4cc(C)on4)c(Cl)c3)c2cc1OC`, the residual activity in [4] was 2%; in test [5], 0%; in test [6], 42%; in test [7], -10%; in [11], 98%; in test [12], 45%. The residual activity was 97% in test [18], 99% in [19], 103% (inactive) in test [13] and 100% (inactive) in test [8].

For the compound `COc1ccc2c(c1)c(C1=C(c3c[nH]c4ccccc34)C(=O)NC1=O)cn2CCCN(C)C`, the residual activity in [3] was 63%; in test [15], 99%; in test [10] it was 36%; in [4], 72%; in test [5], 35%; in [6] it was 77%. The residual activity is 43% in test [7]; 73% in [12]; 101% in test [18]; 82% in test [19]; 100% in test [16]; 59% in [17]. Moreover, the residual activity is 102% (inactive) in [13], 69% in test [14] and 107% (inactive) in test [8].

`Fc1ccc(-c2nc3n(c2-c2ccncc2)CCS3)cc1`: the residual activity in [1] was determined as 86%; in test [15], 128%; in [10] it was 124%; in test [5] it was 88%; in [11] it was 93%; in [14], 80%.

Consider `NC(=O)c1cccc(-c2cc(Nc3ccc(OC(F)(F)F)cc3)ncn2)c1`, for which the residual activity in test [5] is 65%; in test [16], 100%; in test [17], 93%; in test [8], 124% (inactive).

In the case of `O=C1Cc2c([nH]c3ccc([N+](=O)[O-])cc23)-c2ccccc2N1`, the residual activity in test [2] was 79%; in test [3], 72%; in test [4] it was 72%; in test [5] it was 63%; in [11], 49%; in [12], 39%. Besides, the residual activity in test [18] came out at 49%; in test [19], 45%; in [16], 75%; in test [17] it was 53%.

For the compound `COc1ccc(CNC(=O)Nc2ncc([N+](=O)[O-])s2)cc1`, the residual activity in [2] was 102%; in test [7], 110%; in [11] it was 67%; in test [12], 74%.

For the compound `Nc1nccc(-c2c(-c3ccc(F)cc3)ncn2C2CCNCC2)n1`, the residual activity was determined as 77% in test [3]; 100% in [4]; 74% in test [5]; 118% in test [6]; 61% in test [7]; 83% in [11]. In [12], the residual activity came out at 64%.

Regarding `CSc1nc(-c2ccc(F)cc2)c(-c2ccnc(NC(C)c3ccccc3)c2)[nH]1` (stereo unspecified), the residual activity in test [1] was found to be 101%; in test [3] it was 63%; in test [15], 91%; in [10] it was 41%; in test [5], 39%; in test [6] it was 3%. Further, the residual activity in [7] came out at 1%; in test [11], 86%; in test [12], 86%; in test [14] it was 93%.
